In the supplement of paper PMC8728848:
This is one part of a sample in which the strongest signals are shown more often than they occur.

Experiments:
Assay in all cases: glycan array binding signal (z-score within array); higher = stronger binding
Conditions in all cases: glycan notation: IUPAC condensed, linker removed
[1] = molecular target: Fuc(a1-2)Gal6S(b1-3)GlcNAc6S
Summary of the method: (§1)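 Glycan array data came from 3228 arrays in the Consortium for Functional Glycomics database, and only arrays with an available protein sequence were kept. Glycan names were put into IUPAC-condensed notation, and columns mapping to the same glycan were averaged. The binding signal is a within-array Z-score, averaged across arrays of one protein sequence run at different concentrations or buffers and across linkers. A negative Z-score can be read as non-binding.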

[2] = molecular target: Fuc(a1-2)[Gal(a1-3)]Gal(b1-3)GlcNAc(b1-2)Man(a1-3)[Fuc(a1-2)[Gal(a1-3)]Gal(b1-3)GlcNAc(b1-2)Man(a1-6)]Man(b1-4)GlcNAc(b1-4)[Fuc(a1-6)]GlcNAc
Summary of the method: as §1

[3] = molecular target: Fuc(a1-2)[GalNAc(a1-3)]Gal(b1-4)[Fuc(a1-3)]GlcNAc(b1-3)GalNAc
Summary of the method: as §1

[4] = molecular target: Fuc(a1-3)[Gal(b1-4)]GlcNAc
Summary of the method: as §1

[5] = molecular target: Fuc(a1-3)[Gal(b1-4)]GlcNAc(b1-3)Gal(b1-4)[Fuc(a1-3)]GlcNAc
Summary of the method: as §1

[6] = molecular target: Fuc(a1-3)[Gal(b1-4)]GlcNAc(b1-3)Gal(b1-4)[Fuc(a1-3)]GlcNAc(b1-3)Gal(b1-4)[Fuc(a1-3)]GlcNAc
Summary of the method: as §1

[7] = molecular target: Gal(a1-4)Gal(b1-4)GlcNAc(b1-2)Man(a1-3)[Gal(a1-4)Gal(b1-4)GlcNAc(b1-2)Man(a1-6)]Man(b1-4)GlcNAc(b1-4)GlcNAc
Summary of the method: as §1

Gal(b1-2)Gal = molecular target: Gal(b1-2)Gal
Summary of the method: as §1

[8] = molecular target: Gal(b1-3)[Fuc(a1-4)]GlcNAc(b1-6)GalNAc
Summary of the method: as §1

[9] = molecular target: Gal(b1-3)[Neu5Ac(a2-6)]GalNAc
Summary of the method: as §1

[10] = molecular target: Gal(b1-4)GlcNAc(b1-2)Man(a1-3)[Gal(b1-4)GlcNAc(b1-2)Man(a1-6)]Man(b1-4)GlcNAc(b1-4)[Fuc(a1-6)]GlcNAc
Summary of the method: as §1

[11] = molecular target: Gal(b1-4)GlcNAc(b1-2)Man(a1-6)[Man(a1-3)]Man(b1-4)GlcNAc(b1-4)GlcNAc
Summary of the method: as §1

[12] = molecular target: Gal(b1-4)GlcNAc(b1-3)Gal(b1-4)GlcNAc
Summary of the method: as §1

[13] = molecular target: Gal(b1-4)GlcNAc(b1-3)Gal(b1-4)GlcNAc(b1-3)Gal(b1-4)GlcNAc(b1-3)Gal(b1-4)GlcNAc(b1-3)Gal(b1-4)GlcNAc(b1-2)Man(a1-3)[Gal(b1-4)GlcNAc(b1-3)Gal(b1-4)GlcNAc(b1-3)Gal(b1-4)GlcNAc(b1-3)Gal(b1-4)GlcNAc(b1-3)Gal(b1-4)GlcNAc(b1-2)Man(a1-6)]Man(b1-4)GlcNAc(b1-4)GlcNAc
Summary of the method: as §1

[14] = molecular target: Gal(b1-4)GlcNAc(b1-3)Gal(b1-4)GlcNAc(b1-3)Gal(b1-4)GlcNAc(b1-3)Gal(b1-4)GlcNAc(b1-3)Gal(b1-4)GlcNAc(b1-2)Man(a1-3)[Gal(b1-4)GlcNAc(b1-3)Gal(b1-4)GlcNAc(b1-3)Gal(b1-4)GlcNAc(b1-3)Gal(b1-4)GlcNAc(b1-3)Gal(b1-4)GlcNAc(b1-2)Man(a1-6)]Man(b1-4)GlcNAc(b1-4)[Fuc(a1-6)]GlcNAc
Summary of the method: as §1

[15] = molecular target: Gal(b1-4)GlcNAc(b1-3)Gal(b1-4)GlcNAc(b1-3)Gal(b1-4)GlcNAc(b1-3)Gal(b1-4)GlcNAc(b1-3)Gal(b1-4)GlcNAc(b1-3)Gal(b1-4)GlcNAc(b1-2)Man(a1-3)[Gal(b1-4)GlcNAc(b1-3)Gal(b1-4)GlcNAc(b1-3)Gal(b1-4)GlcNAc(b1-3)Gal(b1-4)GlcNAc(b1-3)Gal(b1-4)GlcNAc(b1-3)Gal(b1-4)GlcNAc(b1-2)Man(a1-6)]Man(b1-4)GlcNAc(b1-4)GlcNAc
Summary of the method: as §1

[16] = molecular target: Gal(b1-4)GlcNAc(b1-3)[GlcNAc(b1-6)]Gal(b1-4)GlcNAc
Summary of the method: as §1

Gal3S6S(b1-4)GlcNAc6S = molecular target: Gal3S6S(b1-4)GlcNAc6S
Summary of the method: as §1

Gal4S6S(b1-4)GlcNAc = molecular target: Gal4S6S(b1-4)GlcNAc
Summary of the method: as §1

Gal6S(b1-3)GlcNAc6S = molecular target: Gal6S(b1-3)GlcNAc6S
Summary of the method: as §1

GalNAc(b1-4)GlcNAc6S = molecular target: GalNAc(b1-4)GlcNAc6S
Summary of the method: as §1

GlcA(b1-3)Gal = molecular target: GlcA(b1-3)Gal
Summary of the method: as §1

[17] = molecular target: GlcNAc(b1-2)Man(a1-3)[GlcNAc(b1-4)][GlcNAc(b1-2)Man(a1-6)]Man(b1-4)GlcNAc(b1-4)GlcNAc
Summary of the method: as §1

[18] = molecular target: GlcNAc(b1-3)Gal(b1-4)GlcNAc
Summary of the method: as §1

[19] = molecular target: GlcNAc(b1-3)Gal(b1-4)GlcNAc(b1-3)Gal(b1-4)GlcNAc(b1-2)Man(a1-3)[GlcNAc(b1-3)Gal(b1-4)GlcNAc(b1-3)Gal(b1-4)GlcNAc(b1-2)Man(a1-6)]Man(b1-4)GlcNAc(b1-4)GlcNAc
Summary of the method: as §1

[20] = molecular target: GlcNAc(b1-3)Gal(b1-4)GlcNAc(b1-3)Gal(b1-4)GlcNAc(b1-3)Gal(b1-4)GlcNAc(b1-2)[GlcNAc(b1-3)Gal(b1-4)GlcNAc(b1-3)Gal(b1-4)GlcNAc(b1-3)Gal(b1-4)GlcNAc(b1-6)]Man(a1-6)[GlcNAc(b1-3)Gal(b1-4)GlcNAc(b1-3)Gal(b1-4)GlcNAc(b1-3)Gal(b1-4)GlcNAc(b1-2)Man(a1-3)]Man(b1-4)GlcNAc(b1-4)[Fuc(a1-6)]GlcNAc
Summary of the method: as §1

[21] = molecular target: GlcNAc(b1-3)Gal(b1-4)GlcNAc(b1-3)Gal(b1-4)GlcNAc(b1-3)Gal(b1-4)GlcNAc(b1-3)Gal(b1-4)GlcNAc(b1-2)Man(a1-3)[GlcNAc(b1-3)Gal(b1-4)GlcNAc(b1-3)Gal(b1-4)GlcNAc(b1-3)Gal(b1-4)GlcNAc(b1-3)Gal(b1-4)GlcNAc(b1-2)Man(a1-6)]Man(b1-4)GlcNAc(b1-4)[Fuc(a1-6)]GlcNAc
Summary of the method: as §1

[22] = molecular target: Man(a1-2)Man(a1-6)[Man(a1-3)]Man(a1-6)[Man(a1-2)Man(a1-2)Man(a1-3)]Man(b1-4)GlcNAc(b1-4)GlcNAc
Summary of the method: as §1

Man(a1-3)[Man(a1-6)]Man = molecular target: Man(a1-3)[Man(a1-6)]Man
Summary of the method: as §1

[23] = molecular target: Man(a1-3)[Man(a1-6)]Man(b1-4)GlcNAc(b1-4)GlcNAc
Summary of the method: as §1

B1: MUB70 (Lactobacillus reuteri) (protein)
chain: CVHVQYIDGETDQMLRQDDLDGYTDETIPYSTAEGIKKFEGDGYELFKDNFPAGEKFDNDDTNDQFYTVIF
With B1 the “glycan array binding signal (z-score)” value [1] was 2.39, the “glycan array binding signal (z-score)” value [2] was -0.317 and the “glycan array binding signal (z-score)” value [3] was -0.274. The “glycan array binding signal (z-score)” value [4] was -0.273, the “glycan array binding signal (z-score)” value [5] was -0.143 and the “glycan array binding signal (z-score)” value [6] was -0.805. For the same binder, the “glycan array binding signal (z-score)” value [7] was 0.445, the “glycan array binding signal (z-score)” value (Gal(b1-2)Gal) was 2.16 and the “glycan array binding signal (z-score)” value [8] was -0.459. For the same binder, the “glycan array binding signal (z-score)” value [9] was 0.618, the “glycan array binding signal (z-score)” value [10] was -0.056 and the “glycan array binding signal (z-score)” value [11] was 0.734. The “glycan array binding signal (z-score)” value [12] was -0.399, the “glycan array binding signal (z-score)” value [13] was 0.479 and the “glycan array binding signal (z-score)” value [14] was 2.07. For the same binder, the “glycan array binding signal (z-score)” value [15] was 2.37, the “glycan array binding signal (z-score)” value [16] was -0.071 and the “glycan array binding signal (z-score)” value (Gal3S6S(b1-4)GlcNAc6S) was 3.78. For the same binder, the “glycan array binding signal (z-score)” value (Gal4S6S(b1-4)GlcNAc) was 1.99, the “glycan array binding signal (z-score)” value (Gal6S(b1-3)GlcNAc6S) was 4.49 and the “glycan array binding signal (z-score)” value (GalNAc(b1-4)GlcNAc6S) was 0.276. The “glycan array binding signal (z-score)” value (GlcA(b1-3)Gal) was -0.592, the “glycan array binding signal (z-score)” value [17] was 0.036 and the “glycan array binding signal (z-score)” value [18] was -0.453. The “glycan array binding signal (z-score)” value [19] was 2.17, the “glycan array binding signal (z-score)” value [20] was 0.94 and the “glycan array binding signal (z-score)” value [21] was 0.523. The “glycan array binding signal (z-score)” value [22] was 0.042, the “glycan array binding signal (z-score)” value (Man(a1-3)[Man(a1-6)]Man) was -0.052 and the “glycan array binding signal (z-score)” value [23] was -0.322.
